The text below walks through data of PubChem BioAssay (NCATS).

Molecules are shown by their SMILES. Records with an inconclusive call do not appear. The source made the active and inactive calls. Unless noted, the call rests on the fitted dose curve; in most records, active means well fitted curve in the direction sought with a large enough effect; inconclusive means small, poorly fitted or top-dose-only effect, or another doubt; inactive means no such curve, though single readings can be large; an effect the other way counts as inactive or inconclusive.

For experiment [1], the target named is Lysosomal acid glucosylceramidase (Homo sapiens) (UniProt P04062). The experiment is described as follows: Glucocerebrosidase-p2 (AID 348; in the data active means potency below about 10 µM; further: potency means the concentration at half of the fitted maximal effect). The following applies: purified GBA, blue fluorogenic substrate, 40 min. In a few lines: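 Normal human glucocerebrosidase (0.2 nM) with blue fluorogenic substrate (80 uM final) in citrate/phosphate pH 5.9 with 10mM sodium taurocholate, 0.01% tween-20; 40 min RT, NaOH/glycine stop; fluorescence Ex 365/Em 440; AC50 from a titration from 0.6 nM upwards.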

Experiment [2] can be described thus: AP1 Signaling Pathway (AID 357; active means well fitted curve in either direction with a large enough effect, not every such curve was filed as active;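 further: ME-180 reporter cells stimulated with EGF at its EC50 level; on the % scale 0 is the no-effect control and ±100 the full control effect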). Conditions: ME-180 AP-1-bla reporter, EGF-induced, beta-lactamase ratio, 5 h; at 7.69 µM (top of the series) unless noted. In outline: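 Titration-series screen for positive or negative modulators of EC50 EGF-induced signaling in ME-180 cells carrying an AP-1-driven beta-lactamase reporter. After 5 hours at 37 degrees Celsius, CCF4 460nm/530nm emission ratio gave %Activity; AC50 values derived.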

A short description of experiment [3]: NFAT Signaling Pathway (AID 444; active means well fitted curve in either direction with a large enough effect, not every such curve was filed as active;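 further: carbachol stimulus at about its EC50 of 1 µM final; on the % scale 0 is the no-effect control and ±100 the full control effect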). Conditions: Jurkat NFAT-bla M1, carbachol, beta-lactamase ratio, 5 h; at 7.69 µM (top of the series) unless noted. In outline: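 Jurkat cells with NFAT-driven β-lactamase reporter and co-expressed M1 receptor, stimulated with carbachol (final 1 uM, ~EC50), compound titration, 5 h at 37 °C. CCF4 loaded 1 h at RT; 460/530 nm ratio gave %activity and AC50.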

Experiment [4] is described as follows: Stat Signaling Pathway (AID 446; active means well fitted curve in either direction with a large enough effect, not every such curve was filed as active;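 further: ME-180 cervical cancer cells given 40 pM IL-6 alongside compound; SIE-controlled beta-lactamase reporter measured as 460/530 nm FRET emission ratio; on the % scale 0 is the no-effect control and ±100 the full control effect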). Conditions: ME-180 (cervical carcinoma) SIE beta-lactamase reporter, IL-6 stimulated, 5 h; at 7.69 µM (top of the series) unless noted. In a few lines: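 Compound effects on IL-6-induced STAT reporter activity were measured in ME-180 cells. After overnight culture, cells were co-treated with 40 pM IL-6 for 5 hrs before beta-lactamase substrate loading at room temperature.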

Experiment [5] has as its target Glucocorticoid receptor (Homo sapiens) (UniProt P04150). Briefly: GR-GFP Redistribution (AID 450;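 active means compounds whose dose series gives a full or clear partial fitted curve of increased nuclear translocation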; further: potency means the concentration at half of the fitted maximal effect). The following applies: U2OS GR-GFP nuclear translocation, laser cytometry, 2 h.
The target is the same in experiment [6]. The experiment is described as follows: GR-EFC Redistribution (AID 451; calls by dose curve; further: potency means the concentration at half of the fitted maximal effect). The following applies: CHO-K1 GR-EFC translocation, beta-gal luminescence, 2 h. In outline: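 CHO-K1 cells expressing nuclear EA and GR-ED fragments of b-gal; compounds titrated up to 46 uM final, 2 h at 37 C. GR nuclear translocation read as complemented b-gal luminescence after 1 h RT detection.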

Experiment [7] addresses Mitogen-activated protein kinase 10 (Mus musculus) (UniProt Q61831). The experiment is described as follows: JNK3 AlphaScreen Assay (AID 530; active means well fitted curve in either direction with a large enough effect, not every such curve was filed as active;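 further: kinase came from lysate of stimulated human HepG2 cells; signal reports phosphorylation of biotinylated GST-cJun 1-79 at Ser73 with 10 µM ATP; on the % scale 0 is the no-effect control and ±100 the full control effect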). The following applies: JNK3 lysate, c-Jun phosphorylation; series mostly up to 57.1 µM. In outline: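 HepG2 lysate (IL-1b/TNFa pre-activated) + biotin-GST-cJun 1-79 + anti-pSer73 cJun; cpd titration, 15 min RT; ATP 10 uM start; Tris pH 7.6, MgCl2, DTT, vanadate; beads in EDTA buffer; AlphaScreen.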
Background: In Alpha technology, singlet oxygen from a donor bead excites a nearby acceptor bead.

Experiment [8] can be described thus: qHTS Assay for Lipid Storage Modulators (AID 1519; calls by dose curve). The following applies: Drosophila S3 cells, BODIPY lipid droplet/cell ratio, laser cytometry, cells loaded with oleic acid; for activity change, negative = inhibition: at 57.5 µM (top of the series). In a few lines:
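Cells seeded at 5,000 per well were treated with compounds over a concentration series and loaded with oleic acid (400 uM, as added). Lipid droplet fluorescence (488 nm excitation, 500-530 nm channel) was read by laser-scanning cytometry and normalized to 20 uM Triacsin C.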

Experiment [9] has as its target Dual specificity protein kinase CLK4 (Homo sapiens) (UniProt Q9HAZ1). Briefly: qHTS Assay for Inhibitors of CDC-like Kinase 4 (Kinase-Glo Assay) (AID 1770). Further: nearly all actives have a fitted effect of over 65% in size. Further: potency means the concentration at half of the fitted maximal effect. The following applies: recombinant Clk4, Kinase-Glo ATP depletion luminescence; series mostly up to 66.7 µM. In outline:
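Luminescent ATP-depletion read-out (Kinase-Glo) after 4.5 h room-temperature reaction of Clk4 (25 nM final) with RS peptide (100 uM) and ATP (1 uM), pH 7.5 Tris buffer with MgCl2 and DTT.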
On the technique in general: qHTS replaces the single test concentration by a dilution series.

The target is the same in experiment [10]. The experiment is described as follows: qHTS Assay for Inhibitors of CDC-like Kinase 4 (ADP-Glo Assay) (AID 1771). Further: nearly all actives have a fitted effect of over 70% in size. Further: potency means the concentration at half of the fitted maximal effect. The following applies: recombinant CLK4, ADP-Glo luminescence; series mostly up to 80 µM. In a few lines:
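In this ADP-Glo format, 1 uM ATP and 100 uM RS peptide served as substrates for 25 nM Clk4 in Mg2+/EGTA/DTT/Triton buffer; reactions ran 1 hr at room temperature before luminescent ADP quantification.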

For experiment [11] the target is unchanged. Briefly: qHTS Assay for Inhibitors of CDC-like Kinase 4 (ADP-FP Assay) (AID 1795). Further: nearly all actives have a fitted effect of over 60% in size. Further: potency means the concentration at half of the fitted maximal effect. The following applies: Transcreener ADP fluorescence polarization; series mostly up to 50 µM. In a few lines:
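Kinase activity was measured as ADP production using Transcreener orange tracer (4 nM) and ADP antibody (1 ug/mL) fluorescence polarization, with ADP calculated from a calibration curve. The 1 h reaction contained 6.25 nM Clk4, 1 uM ATP and 100 uM RS peptide at pH 7.5 with Mg2+.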

Experiment [12] addresses 3',5'-cyclic-AMP phosphodiesterase 4B (Homo sapiens) (UniProt Q07343). The experiment is described as follows: qHTS Assay for Inhibitors of PDE-IV (AID 607; active means well fitted activation curve with a large enough effect in the main read-out, with a control signal flat, not every such curve was filed as active; further: % of control where 0% means no effect). Conditions: HEK293 ACTOne CNG channel cells, membrane potential fluorescence; series mostly up to 22.9 µM. In outline: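 ACTOne HEK293 cells carry a modified cAMP-gated CNG channel and express endogenous PDE4; plated 1000 cells/well, compounds up to 22.9 uM final. Membrane-potential dye fluorescence (ex 535/em 590) was read; parental cells received 10 uM forskolin + 100 uM RO 20-1724.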

The target in experiment [13] is Ubiquitin carboxyl-terminal hydrolase 1 (Homo sapiens) (UniProt O94782). The experiment is described as follows: Inhibitors of USP1/UAF1: Pilot qHTS (AID 504865).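 Further: rhodamine fluorescence freed from ubiquitin-rhodamine substrate followed over time; top concentration of the series differs between compounds; on the % scale 0 is the no-effect control and ±100 the full control effect; nearly all actives have a fitted effect of over 35% in size.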 The following applies: purified USP1/UAF1, Ub-rhodamine cleavage fluorescence; series mostly up to 54.9 µM. In outline: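 Deubiquitinase activity followed as kinetic rhodamine fluorescence release from 150 nM Ub-Rho. 1 nM USP1/UAF1 with compound, after 15 min room-temperature preincubation, in HEPES pH 7.8 buffer containing TCEP, EDTA, BSA and Tween-20.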

Experiment [14] deals with Cytochrome P450 1A2 (Homo sapiens) (UniProt P05177). Briefly: p450-cyp1a2 (AID 410; calls by dose curve;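 further: -100% = full effect of reference inhibitor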). Conditions: recombinant CYP1A2, luciferin-ME demethylation, luminescence; series mostly up to 57 µM. In a few lines: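 Read-out is luminescence from luciferin produced by CYP1A2 demethylation of Luciferin-ME (100uM, at Km). Detection reagent stopped the 60 min NADPH-dependent reaction; signals were normalized to 57 uM furafylline.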

The target in experiment [15] is Cytochrome P450 3A4 (Homo sapiens) (UniProt P08684). The experiment is described as follows: qHTS Assay for Activators of Cytochrome P450 3A4 (AID 885). Further: nearly all actives have a fitted effect of over 65% in size. The following applies: recombinant CYP3A4, Luciferin-PPXE luminescence, 60 min; series mostly up to 57.1 µM. In outline: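 CYP3A4 activity: Luciferin-PPXE O-dealkylation, 25uM substrate, 200mM KPO4, RT throughout. Read-out is luciferase luminescence; higher values reflect activation.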

The target in experiment [16] is Cytochrome P450 2C19 (Homo sapiens) (UniProt P33261). Briefly: qHTS Assay for Inhibitors and Substrates of Cytochrome P450 2C19 (AID 899). Further: on the % scale 0 is the no-effect control and ±100 the full control effect; nearly all actives have a fitted effect of over 60% in size. The following applies: recombinant CYP2C19, luciferin-H EGE luminescence; series mostly up to 57.1 µM. In a few lines: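 Signal comes from luciferase acting on luciferin released by CYP2C19-mediated hydroxylation of Luciferin-H EGE, 10uM (KM). Assay mix: 5nM enzyme, 50mM KPO4; 60 min at 37C with NADPH regeneration. Data normalized against 57uM ketoconazole.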

Where [17] appears, read: measured here: cell count channel max response.
Setting [18] is: measured here: lipid channel max response.

Chain of Lysosomal acid glucosylceramidase (Homo sapiens) (P04062 whole entry, looked up): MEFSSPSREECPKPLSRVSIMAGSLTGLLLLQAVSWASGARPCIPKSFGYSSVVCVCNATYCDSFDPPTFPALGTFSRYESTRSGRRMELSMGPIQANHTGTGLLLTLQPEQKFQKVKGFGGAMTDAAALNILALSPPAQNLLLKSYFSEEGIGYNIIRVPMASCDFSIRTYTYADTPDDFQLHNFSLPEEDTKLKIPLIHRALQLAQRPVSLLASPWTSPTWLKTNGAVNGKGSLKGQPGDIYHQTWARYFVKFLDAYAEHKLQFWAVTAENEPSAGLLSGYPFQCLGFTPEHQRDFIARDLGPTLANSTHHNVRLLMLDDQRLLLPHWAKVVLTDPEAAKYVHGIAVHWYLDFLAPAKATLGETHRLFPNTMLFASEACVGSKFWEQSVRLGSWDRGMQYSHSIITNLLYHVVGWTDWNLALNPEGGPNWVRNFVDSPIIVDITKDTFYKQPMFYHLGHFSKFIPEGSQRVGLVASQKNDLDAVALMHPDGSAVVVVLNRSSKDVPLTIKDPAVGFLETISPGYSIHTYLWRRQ
Chain of Cytochrome P450 3A4 (Homo sapiens) (P08684 whole entry, looked up): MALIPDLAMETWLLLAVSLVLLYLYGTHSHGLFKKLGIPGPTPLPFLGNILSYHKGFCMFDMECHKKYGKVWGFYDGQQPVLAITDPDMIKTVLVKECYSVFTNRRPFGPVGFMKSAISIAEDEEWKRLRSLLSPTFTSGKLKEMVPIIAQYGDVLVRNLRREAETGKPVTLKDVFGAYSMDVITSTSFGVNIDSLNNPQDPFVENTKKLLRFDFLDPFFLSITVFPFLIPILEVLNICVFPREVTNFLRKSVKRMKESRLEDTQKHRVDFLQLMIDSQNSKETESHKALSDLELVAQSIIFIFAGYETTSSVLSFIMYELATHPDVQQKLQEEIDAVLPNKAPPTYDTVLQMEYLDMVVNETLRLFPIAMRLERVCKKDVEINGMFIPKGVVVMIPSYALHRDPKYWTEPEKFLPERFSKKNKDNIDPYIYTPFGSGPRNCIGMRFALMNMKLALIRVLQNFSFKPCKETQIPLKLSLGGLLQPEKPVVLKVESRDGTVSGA
Chain of Dual specificity protein kinase CLK4 (Homo sapiens) (Q9HAZ1 whole entry, looked up): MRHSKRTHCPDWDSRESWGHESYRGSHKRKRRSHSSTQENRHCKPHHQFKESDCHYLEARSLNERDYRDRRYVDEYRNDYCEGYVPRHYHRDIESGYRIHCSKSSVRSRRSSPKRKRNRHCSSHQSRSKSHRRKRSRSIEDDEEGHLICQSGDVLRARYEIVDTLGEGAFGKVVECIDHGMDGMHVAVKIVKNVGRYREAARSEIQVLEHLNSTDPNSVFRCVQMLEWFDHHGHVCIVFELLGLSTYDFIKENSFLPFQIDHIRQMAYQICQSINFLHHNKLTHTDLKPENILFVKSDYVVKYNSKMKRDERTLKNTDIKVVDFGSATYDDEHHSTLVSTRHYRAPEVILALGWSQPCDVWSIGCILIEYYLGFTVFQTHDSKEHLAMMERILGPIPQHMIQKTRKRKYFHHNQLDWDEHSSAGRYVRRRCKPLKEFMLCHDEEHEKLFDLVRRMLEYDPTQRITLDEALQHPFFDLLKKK
Chain of Cytochrome P450 1A2 (Homo sapiens) (P05177 whole entry, looked up): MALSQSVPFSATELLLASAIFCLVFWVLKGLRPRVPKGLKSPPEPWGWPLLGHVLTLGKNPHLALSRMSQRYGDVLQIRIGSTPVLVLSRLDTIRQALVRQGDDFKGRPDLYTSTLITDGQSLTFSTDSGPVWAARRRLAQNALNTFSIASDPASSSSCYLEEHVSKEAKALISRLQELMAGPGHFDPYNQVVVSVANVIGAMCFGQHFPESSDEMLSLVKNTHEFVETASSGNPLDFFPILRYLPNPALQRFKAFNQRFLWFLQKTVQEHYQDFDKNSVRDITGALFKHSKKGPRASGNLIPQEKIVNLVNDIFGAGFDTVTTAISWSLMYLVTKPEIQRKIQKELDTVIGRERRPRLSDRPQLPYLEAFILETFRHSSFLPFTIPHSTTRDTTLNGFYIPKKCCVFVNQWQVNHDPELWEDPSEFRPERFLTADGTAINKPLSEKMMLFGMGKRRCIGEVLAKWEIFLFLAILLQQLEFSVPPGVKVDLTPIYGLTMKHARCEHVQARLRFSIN
Chain of Glucocorticoid receptor (Homo sapiens) (P04150 whole entry, looked up, the tested form may be a part): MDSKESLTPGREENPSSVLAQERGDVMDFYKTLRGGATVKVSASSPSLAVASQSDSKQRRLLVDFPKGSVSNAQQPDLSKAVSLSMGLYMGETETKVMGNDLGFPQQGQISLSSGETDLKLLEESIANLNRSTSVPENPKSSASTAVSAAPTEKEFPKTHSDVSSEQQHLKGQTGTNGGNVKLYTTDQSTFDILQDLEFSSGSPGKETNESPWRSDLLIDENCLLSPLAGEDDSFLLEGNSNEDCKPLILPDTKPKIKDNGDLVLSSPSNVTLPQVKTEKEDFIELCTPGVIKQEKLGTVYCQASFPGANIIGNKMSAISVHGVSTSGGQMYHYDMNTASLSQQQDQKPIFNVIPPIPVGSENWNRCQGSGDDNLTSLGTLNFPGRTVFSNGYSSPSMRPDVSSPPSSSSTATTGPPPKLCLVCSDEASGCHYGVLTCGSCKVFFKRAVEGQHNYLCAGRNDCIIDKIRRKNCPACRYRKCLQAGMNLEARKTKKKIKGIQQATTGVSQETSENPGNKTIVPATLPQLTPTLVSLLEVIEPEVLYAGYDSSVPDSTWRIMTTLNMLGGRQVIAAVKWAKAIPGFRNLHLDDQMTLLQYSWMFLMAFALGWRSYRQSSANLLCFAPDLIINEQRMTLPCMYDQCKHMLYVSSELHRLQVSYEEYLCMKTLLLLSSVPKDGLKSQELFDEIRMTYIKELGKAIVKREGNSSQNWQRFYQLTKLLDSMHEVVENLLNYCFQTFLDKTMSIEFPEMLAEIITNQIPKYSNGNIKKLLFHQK
Chain of 3',5'-cyclic-AMP phosphodiesterase 4B (Homo sapiens) (Q07343 whole entry, looked up): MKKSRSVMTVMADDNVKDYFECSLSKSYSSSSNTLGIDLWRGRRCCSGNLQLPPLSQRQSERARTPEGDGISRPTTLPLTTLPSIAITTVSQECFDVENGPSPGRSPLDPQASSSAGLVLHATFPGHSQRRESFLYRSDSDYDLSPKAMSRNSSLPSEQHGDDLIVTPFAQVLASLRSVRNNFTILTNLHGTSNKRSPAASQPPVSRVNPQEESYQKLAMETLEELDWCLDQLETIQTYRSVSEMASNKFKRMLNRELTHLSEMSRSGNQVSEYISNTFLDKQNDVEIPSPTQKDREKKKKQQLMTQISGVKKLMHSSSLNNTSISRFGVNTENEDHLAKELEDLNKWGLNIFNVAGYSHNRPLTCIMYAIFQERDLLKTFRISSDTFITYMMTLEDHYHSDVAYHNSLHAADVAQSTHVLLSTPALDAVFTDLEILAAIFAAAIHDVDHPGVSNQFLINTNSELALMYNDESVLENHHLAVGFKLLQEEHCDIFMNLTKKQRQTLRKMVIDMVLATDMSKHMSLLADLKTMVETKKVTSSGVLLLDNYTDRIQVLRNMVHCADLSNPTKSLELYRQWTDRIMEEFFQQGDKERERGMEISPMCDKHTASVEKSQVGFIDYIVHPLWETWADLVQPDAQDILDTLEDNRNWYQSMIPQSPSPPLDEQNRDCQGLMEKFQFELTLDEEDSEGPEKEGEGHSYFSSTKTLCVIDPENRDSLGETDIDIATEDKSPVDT
Chain of Ubiquitin carboxyl-terminal hydrolase 1 (Homo sapiens) (O94782 whole entry, looked up): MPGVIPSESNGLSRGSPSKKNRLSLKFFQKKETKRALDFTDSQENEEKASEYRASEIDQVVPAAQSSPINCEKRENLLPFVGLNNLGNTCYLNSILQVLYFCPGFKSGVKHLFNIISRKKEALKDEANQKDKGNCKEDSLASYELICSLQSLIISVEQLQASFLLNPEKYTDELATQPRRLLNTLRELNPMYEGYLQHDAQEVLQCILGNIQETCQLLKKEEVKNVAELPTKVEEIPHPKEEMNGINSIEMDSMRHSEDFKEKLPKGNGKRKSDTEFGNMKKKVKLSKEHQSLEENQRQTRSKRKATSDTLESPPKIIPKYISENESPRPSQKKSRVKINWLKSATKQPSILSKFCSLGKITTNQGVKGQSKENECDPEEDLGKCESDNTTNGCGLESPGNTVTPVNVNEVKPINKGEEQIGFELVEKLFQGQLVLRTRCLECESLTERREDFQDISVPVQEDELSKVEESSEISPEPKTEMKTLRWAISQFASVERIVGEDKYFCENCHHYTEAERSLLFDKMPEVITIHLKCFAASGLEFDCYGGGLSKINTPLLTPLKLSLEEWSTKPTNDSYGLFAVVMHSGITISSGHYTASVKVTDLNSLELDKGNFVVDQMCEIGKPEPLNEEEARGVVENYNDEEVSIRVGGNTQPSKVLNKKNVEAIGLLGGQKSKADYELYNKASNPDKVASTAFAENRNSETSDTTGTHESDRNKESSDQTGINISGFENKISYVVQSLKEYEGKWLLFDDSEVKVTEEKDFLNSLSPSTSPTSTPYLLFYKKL
Chain of Cytochrome P450 2C19 (Homo sapiens) (P33261 whole entry, looked up): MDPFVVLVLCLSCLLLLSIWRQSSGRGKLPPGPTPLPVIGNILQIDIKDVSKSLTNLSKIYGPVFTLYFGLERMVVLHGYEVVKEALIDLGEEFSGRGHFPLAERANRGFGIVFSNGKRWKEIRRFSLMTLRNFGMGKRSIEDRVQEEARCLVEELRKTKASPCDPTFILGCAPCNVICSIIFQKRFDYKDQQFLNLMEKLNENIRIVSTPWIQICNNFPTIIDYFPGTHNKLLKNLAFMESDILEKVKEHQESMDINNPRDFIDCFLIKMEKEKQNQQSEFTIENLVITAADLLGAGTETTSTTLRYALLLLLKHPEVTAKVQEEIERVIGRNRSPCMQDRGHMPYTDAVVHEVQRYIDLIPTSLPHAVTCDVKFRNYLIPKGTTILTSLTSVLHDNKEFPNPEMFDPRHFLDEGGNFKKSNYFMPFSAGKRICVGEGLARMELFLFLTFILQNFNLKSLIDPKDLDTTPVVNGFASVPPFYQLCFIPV

Take `COc1ccccc1-c1nccc(Nc2ccc(F)cc2)n1`: the Potency in experiment [1] is > 11.4 µM (inactive); in experiment [5], > 46 µM (inactive); in experiment [6], > 46 µM (inactive). Besides, the activity change, negative = inhibition is 6.43% (inactive) in experiment [2], 10.2% (inactive) in experiment [3] and 4.58% (inactive) in [8]. In addition, the activity, negative = inhibition in experiment [4] is -4% (inactive). Further, the Potency entry in experiment [7], in [9], in experiment [10] and in [11] was “inactive” each time. Further, the max response in experiment [8] (setting [17]) came out at 9.46%; in experiment [8] (setting [18]), 12.9%.
For `Cn1c(=O)c(-c2ccc(F)cc2)nc2cnc(OCc3ccccc3)nc21`, the Potency was > 11.4 µM (inactive) in experiment [1], > 9.22 µM (inactive) in [5] and > 46 µM (inactive) in [6]. Further, the figures for the activity change, negative = inhibition in experiment [2], in experiment [3] and in experiment [8] were 14.6% (inactive), 19.9% (inactive) and 5.66% (inactive), respectively. For the same compound, the activity, negative = inhibition in experiment [4] was -11.9% (inactive). Moreover, the Potency entry in [7], in [12], in [9], in [10], in experiment [11] and in [13] was “inactive” in each case. For the same compound, the max response in [8] (setting [17]) was 7.28%; in experiment [8] (setting [18]), 10.2%.
Turning to `Cc1noc(C)c1-c1cncnc1N1CCN(C)CC1`, the results for the Potency in [1], in [5] and in experiment [6] were > 11.4 µM (inactive), > 46 µM (inactive) and > 46 µM (inactive), respectively. For the same compound, the activity change, negative = inhibition in [2] was 1.14% (inactive); in [3] it was -0.298% (inactive); in experiment [8] it was -1.64% (inactive). Also, the Potency result in experiment [14], in experiment [7], in [12], in [15], in [16] and in experiment [9] was “inactive” throughout. Also, the Potency entry in experiment [10], in [11] and in experiment [13] was “inactive” throughout. The activity, negative = inhibition in experiment [4] was 24.7% (inactive). Further, the max response in [8] (setting [17]) worked out at 15.1%; in experiment [8] (setting [18]), 9.71%.
Regarding `COc1cccc(Cn2c(=O)c(-c3cc(F)cc(F)c3)nc3cnc(N4CCNCC4)nc32)c1`, the Potency in experiment [1] was > 11.4 µM (inactive); in [5], > 9.22 µM (inactive); in experiment [6] it was > 46 µM (inactive). The activity change, negative = inhibition in experiment [2] is 117% [activator] (active); in experiment [3] it was 225% [activator] (active); in experiment [8], -13.2% (inactive). Also, the Potency entry in [14], in experiment [12], in [15], in experiment [9], in experiment [10] and in experiment [11] was “inactive” in each case. Further, the max response in experiment [8] (setting [17]) is -15.6%; in [8] (setting [18]) it was -28.1%.
Regarding `COc1ccc(-n2c(=O)c(CCc3ccccc3)nc3cnc(N4CCN(C)CC4)nc32)cc1`, the Potency in [1] was > 11.4 µM (inactive); in experiment [5], > 9.22 µM (inactive); in [6] it was > 46 µM (inactive). The activity change, negative = inhibition in [2] is -22.3% (inactive); in [3], -24% (inactive); in experiment [8], 2.13% (inactive). Also, the Potency result in experiment [14], in experiment [7], in experiment [12], in experiment [15], in [9] and in [10] was “inactive” throughout. Moreover, the Potency entry in experiment [11] and in experiment [13] was “inactive” each time. Further, the activity, negative = inhibition in experiment [4] was -10.4% (inactive). For the same compound, the max response in experiment [8] (setting [17]) amounted to 12.7%; in experiment [8] (setting [18]), 12.5%.
With `COc1cccc(-c2ccc3ncnc(NCCNC(C)=O)c3c2)c1`, the Potency is > 11.4 µM (inactive) in [1]; > 46 µM (inactive) in experiment [5]; > 46 µM (inactive) in [6]; 0.355 µM (active) in [9]; 0.447 µM (active) in experiment [10]; 0.282 µM (active) in [11]. Besides, the activity change, negative = inhibition is -19.2% (inactive) in [2], 21% (inactive) in [3] and -2.84% (inactive) in [8]. The activity, negative = inhibition in [4] is 11% (inactive). The Potency entry in [7], in experiment [12], in [15] and in [13] was “inactive” throughout. For the same compound, the max response was -13.2% in experiment [8] (setting [17]) and -16.4% in experiment [8] (setting [18]).
